Laboratory results: PubChem BioAssay (Tox21)
Calls of active or inactive are those of the source. Unless noted, calls come from the whole dose curve; as a rule, active = well fitted curve in the direction sought with a large enough effect in the repeat runs; inconclusive = weak or mixed curves; inactive = no such curve, though single readings can be large; an effect the other way counts as inactive or inconclusive.

How the values were obtained:
[1] = qHTS assay to test for compound auto fluorescence at 535 nm (green) in HEK293 cells (AID 720680)
[2] = qHTS assay to test for compound auto fluorescence at 460 nm (blue) in HEK293 cell free culture (AID 720681)
Method in brief: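 Blue fluorescence (Ex 405/Em 460 nm, triamterene-equivalent) was read immediately after pin transfer of compound or DMSO into medium (DMEM, 10% FBS) without cells.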

[3] = qHTS assay to test for compound auto fluorescence at 535 nm (green) in HEK293 cell free culture (AID 720682)
Method in brief: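 Steps: dispense DMEM/10% FBS into empty wells; pin in compound or DMSO; measure fluorescence at 485/535 nm. Values are fluorescein equivalents.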

[4] = qHTS assay to test for compound auto fluorescence at 590 nm (red) in HepG2 cell free culture (AID 720684)
Method in brief: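 Steps: dispense MEM/10% FBS medium, no cells; pin compound or DMSO vehicle; read red channel, Ex/Em 540/590 nm. Output given as Rose Bengal sodium equivalents.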

[5] = qHTS assay to test for compound auto fluorescence at 535 nm (green) in HepG2 cell free culture (AID 720686)
[6] = qHTS assay to test for compound auto fluorescence at 460 nm (blue) in HepG2 cells (AID 720687)
Method in brief: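 Blue-channel autofluorescence (Ex/Em 405/460 nm, triamterene-equivalent) was measured after 1 hr compound exposure at 37 C, 5% CO2. Cells were HepG2, plated overnight at 37 C in MEM plus 10% FBS.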

[7] = molecular target: Glucocorticoid receptor (Homo sapiens) (UniProt P04150); assay: qHTS assay to identify small molecule agonists of the glucocorticoid receptor (GR) signaling pathway (AID 720691; active = well fitted activation curve with a large enough effect in the signal ratio in the repeat runs, not every such curve was filed as active; inconclusive = weak or mixed curves, or effect the other way; inactive = no such curve, though single readings can be large or run the other way; the % refers to the signal ratio; note: potency is the fitted concentration of half-maximal effect); conditions: GR-bla HeLa, beta-lactamase reporter ratio, 18 h; activation: at 62.4 µM (top of the series)
Chain of Glucocorticoid receptor (Homo sapiens) (P04150 whole entry, looked up): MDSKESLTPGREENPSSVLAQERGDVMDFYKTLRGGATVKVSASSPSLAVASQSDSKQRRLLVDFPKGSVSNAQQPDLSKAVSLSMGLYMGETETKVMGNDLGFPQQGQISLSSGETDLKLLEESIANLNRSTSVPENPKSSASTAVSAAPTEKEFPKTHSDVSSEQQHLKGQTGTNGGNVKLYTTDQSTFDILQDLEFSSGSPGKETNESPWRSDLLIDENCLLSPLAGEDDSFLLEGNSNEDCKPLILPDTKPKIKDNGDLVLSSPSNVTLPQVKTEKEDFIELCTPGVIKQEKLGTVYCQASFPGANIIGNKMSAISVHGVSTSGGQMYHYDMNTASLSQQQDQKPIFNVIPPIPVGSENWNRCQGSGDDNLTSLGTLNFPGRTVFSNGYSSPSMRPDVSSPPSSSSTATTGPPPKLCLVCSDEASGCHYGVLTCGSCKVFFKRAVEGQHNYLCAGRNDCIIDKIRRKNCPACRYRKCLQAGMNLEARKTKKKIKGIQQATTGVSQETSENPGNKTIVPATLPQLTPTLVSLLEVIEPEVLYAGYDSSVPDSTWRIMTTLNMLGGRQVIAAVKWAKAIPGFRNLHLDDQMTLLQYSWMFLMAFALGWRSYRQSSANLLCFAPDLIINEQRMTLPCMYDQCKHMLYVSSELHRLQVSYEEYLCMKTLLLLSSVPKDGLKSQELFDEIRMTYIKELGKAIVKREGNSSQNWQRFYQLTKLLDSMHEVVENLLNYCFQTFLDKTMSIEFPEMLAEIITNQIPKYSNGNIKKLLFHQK
Method in brief: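 Agonist mode in a HeLa line carrying a GRE-controlled beta-lactamase reporter. Compounds act for 18 h at 37 C before a 2 h room-temperature FRET substrate step and fluorescence reading.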

[8] = qHTS assay to identify small molecule antagonists of the glucocorticoid receptor (GR) signaling pathway - cell viability counter screen (AID 720693); note: nearly all actives have a fitted effect of over 55% in size
[9] = qHTS assay for identifying genotoxic compounds that show differential cytotoxicity against isogenic chicken DT40 cell lines with known DNA damage response pathways - wild type cell line (AID 743012); note: nearly all actives have a fitted effect of over 60% in size; note: potency is the fitted concentration of half-maximal effect
Method in brief: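 Cells (DT40 wild type, 300/well) are treated with DMSO-dissolved compounds after a ~0.5 h pre-incubation and kept 40 h at 37 C/5% CO2. Viability is then measured by CellTiter-Glo luminescence following 30 min at room temperature.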

[10] = qHTS assay for identifying genotoxic compounds that show differential cytotoxicity against isogenic chicken DT40 cell lines with known DNA damage response pathways - Rad54/Ku70 mutant cell line (AID 743015); note: nearly all actives have a fitted effect of over 60% in size; note: potency is the fitted concentration of half-maximal effect
[11] = qHTS assay to identify small molecule antagonists of the androgen receptor (AR) signaling pathway - cell viability counter screen (AID 743033; note: nearly all actives have a fitted effect of over 45% in size)
[12] = qHTS assay to identify small molecule antagonists of the androgen receptor (AR) signaling pathway using the MDA cell line - cell viability counter screen (AID 743041; note: nearly all actives have a fitted effect of over 45% in size)
Method in brief: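 Cells were plated at 3,000 per well and left 5 h. Compounds in DMSO were then pinned in, followed by R1881. After 16 h at 37C, CellTiter-Fluor fluorescence gave viability.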

[13] = qHTS assay to test for compound auto fluorescence at 460 nm (blue) in HepG2 cell free culture (AID 720685)
Method in brief: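 Compound (23 nL) or DMSO pinned into cell-free MEM with 10% FBS; blue fluorescence read at 405/460 nm excitation/emission, expressed as auto-fluorescence equivalency to triamterene.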

[14] = qHTS assay for identifying genotoxic compounds that show differential cytotoxicity against isogenic chicken DT40 cell lines with known DNA damage response pathways - Rev3 mutant cell line (AID 743014); note: nearly all actives have a fitted effect of over 55% in size; note: potency is the fitted concentration of half-maximal effect
[15] = molecular target: Glucocorticoid receptor (Homo sapiens) (UniProt P04150); assay: qHTS assay to identify small molecule antagonists of the glucocorticoid receptor (GR) signaling pathway (AID 720692; active = well fitted inhibition curve with a large enough effect in the signal ratio in the repeat runs, not every such curve was filed as active; inconclusive = weak or mixed curves, or effect the other way; inactive = no such curve, though single readings can be large or run the other way; the % refers to the signal ratio)
Method in brief: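 Cells plated, rested 4 h at 37 C/5% CO2; compounds in DMSO pin-transferred; dexamethasone added to 5 nM final; 18 h at 37 C; B/G FRET substrate added, 2 h room temperature; fluorescence measured.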

[16] = molecular target: Androgen receptor (Homo sapiens) (UniProt P10275); assay: qHTS assay to identify small molecule agonists of the androgen receptor (AR) signaling pathway (AID 743036; active = well fitted activation curve with a large enough effect in the signal ratio in the repeat runs, with a control signal flat, not every such curve was filed as active; inconclusive = weak or mixed curves, or effect the other way; inactive = no such curve, though single readings can be large or run the other way; the % refers to the signal ratio)
Chain of Androgen receptor (Homo sapiens) (P10275 whole entry, looked up): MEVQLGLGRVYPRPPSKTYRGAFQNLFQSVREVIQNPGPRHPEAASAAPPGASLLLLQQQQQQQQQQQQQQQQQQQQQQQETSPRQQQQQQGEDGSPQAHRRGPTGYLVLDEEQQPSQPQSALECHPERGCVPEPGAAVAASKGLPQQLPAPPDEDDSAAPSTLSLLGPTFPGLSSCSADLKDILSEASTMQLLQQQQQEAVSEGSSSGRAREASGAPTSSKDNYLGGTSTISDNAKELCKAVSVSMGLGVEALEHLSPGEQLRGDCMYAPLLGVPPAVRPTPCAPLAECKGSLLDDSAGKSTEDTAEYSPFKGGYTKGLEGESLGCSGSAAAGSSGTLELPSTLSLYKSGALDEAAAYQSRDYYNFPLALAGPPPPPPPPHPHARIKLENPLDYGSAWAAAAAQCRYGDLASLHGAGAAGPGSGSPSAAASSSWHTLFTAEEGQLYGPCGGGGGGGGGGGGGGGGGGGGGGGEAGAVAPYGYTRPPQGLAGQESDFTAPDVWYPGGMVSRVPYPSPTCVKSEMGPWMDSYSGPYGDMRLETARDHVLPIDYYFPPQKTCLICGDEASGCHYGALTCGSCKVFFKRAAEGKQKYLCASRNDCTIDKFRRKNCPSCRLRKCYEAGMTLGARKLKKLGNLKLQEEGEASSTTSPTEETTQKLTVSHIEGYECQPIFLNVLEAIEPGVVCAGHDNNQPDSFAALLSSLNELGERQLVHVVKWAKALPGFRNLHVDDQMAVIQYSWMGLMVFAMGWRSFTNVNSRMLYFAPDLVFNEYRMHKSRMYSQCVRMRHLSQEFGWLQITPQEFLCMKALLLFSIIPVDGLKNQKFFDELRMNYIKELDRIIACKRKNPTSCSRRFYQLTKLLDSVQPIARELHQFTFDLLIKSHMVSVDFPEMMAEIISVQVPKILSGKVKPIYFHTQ
Method in brief: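 Reporter line: GeneBLAzer AR-UAS-bla-GripTite (HEK293). Steps: plate cells, 4 h rest, add compounds, 16 h at 37C, add LiveBLAzer B/G substrate, 2 h at RT, read fluorescence.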

[17] = molecular target: Androgen receptor (Homo sapiens) (UniProt P10275); assay: qHTS assay to identify small molecule agonists of the androgen receptor (AR) signaling pathway using the MDA cell line (AID 743040; note: nearly all actives have a fitted effect of over 20% in size)
Method in brief: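 Cells plated, 5 h at 37C/0% CO2; compound or DMSO pinned; 16 h at 37C; ONE-Glo added; luminescence measured after 30 min at room temperature. Reporter line: MDA-kb2 with MMTV-luciferase responsive to AR and GR.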

[18] = molecular target: Androgen receptor (Homo sapiens) (UniProt P10275); assay: qHTS assay to identify small molecule antagonists of the androgen receptor (AR) signaling pathway using the MDA cell line (AID 743042; note: potency is the fitted concentration of half-maximal effect; nearly all actives have a fitted effect of over 55% in size)
Method in brief: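 Antagonist mode: compounds plus R1881 agonist added to MDA-kb2 AR-luc cells, incubated 16 h at 37C. Luciferase reporter luminescence quantified, with multiplexed CellTiter-Fluor readout for cell viability.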

Measured: Potency

C[C@H]1C[C@@H]2[C@H]([C@@H](O)C[C@@]3(C)[C@H]2CC[C@]3(O)C(=O)COC(=O)CCC(=O)O)[C@@]2(C)C=CC(=O)C=C12
active: [7] 0.0268 µM [inconclusive]
not listed: [13] | [14] | [15] | [16] | [17] | [18]
inactive: all other assays above

Nc1ncnc2c1ncn2[C@@H]1O[C@H](COP(=O)(O)OP(=O)(O)OP(=O)(O)O)[C@@H](O)[C@H]1O
not listed: [8] | [15] | [16] | [17] | [18]
inactive: all other assays above

CN(C)c1ccc(C(=C2C=CC(=[N+](C)C)C=C2)c2c(O)c(S(=O)(=O)[O-])cc3cc(S(=O)(=O)O)ccc23)cc1
active: [9] 11.9 µM | [14] 10.6 µM | [10] 13.3 µM | [18] 11.9 µM
not listed: [11] | [12] | [13]
inactive: all other assays above

O=[N+]([O-])O[C@@H]1CO[C@H]2[C@@H]1OC[C@@H]2O
not listed: [14] | [16] | [17] | [18]
inactive: all other assays above

O=C(CCCN1CCC(n2c(=S)[nH]c3ccccc32)CC1)c1ccc(F)cc1
inactive: [1] | [2] | [3] | [4] | [13] | [5] | [6]
active: [9] 11.9 µM | [14] 18.8 µM
